Records with an inconclusive call do not appear. Calls of active or inactive are those of the source. Unless noted, calls come from the whole dose curve; as a rule, active = well fitted curve in the direction sought with a large enough effect in the repeat runs; inconclusive = weak or mixed curves; inactive = no such curve, though single readings can be large; an effect the other way counts as inactive or inconclusive.
How the values were obtained:
[1] = qHTS RealTime-Glo MT Cell Viability Assay in HEK293 cells - 24 hour (AID 1224886); note: top concentration of the series differs between compounds; nearly all actives have a fitted effect of over 50% in size
How it was run: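 Nonlytic real-time viability readout: viable cells convert prosubstrate to NanoLuc substrate, giving luminescence proportional to live cell number. HEK293, 600 cells/well, compound added after 5 h, continuous culture at 37 C.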

[2] = qHTS RealTime-Glo MT Cell Viability Assay in HEK293 cells - 8 hour (AID 1224887); note: top concentration of the series differs between compounds; nearly all actives have a fitted effect of over 50% in size
How it was run: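 Kinetic, non-lysing viability readout. Seed HEK293 (600/well) with reagent, incubate 5 h at 37 C/5% CO2, pin 23 nL compound in DMSO, incubate at 37 C, read luminescence at 0, 8, 16, 24, 32, 40 h.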

[3] = A CellTox Green Cytotoxicity Assay to monitor cytotoxicity in HEK293 cells - 16 hour (AID 1224888); note: nearly all actives have a fitted effect of over 35% in size
How it was run: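 Real-time, in one plate: 600 HEK293 cells/well with dead-cell DNA dye, pinned compound after 5 h, 37 C incubation over 40 h; viable cells give no appreciable fluorescence.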

[4] = qHTS RealTime-Glo MT Cell Viability Assay in HepG2 cells - 0 hour (AID 1224889); note: nearly all actives have a fitted effect of over 50% in size
How it was run: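 Luminescence read-out: viable HepG2 cells reduce a prosubstrate to a NanoLuc substrate, giving a signal proportional to live cell number. Reads taken at 0, 8, 16, 24, 32 and 40 h of compound exposure at 37 C.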

[5] = A CellTox Green Cytotoxicity Assay to monitor cytotoxicity in HepG2 cells - 8 hour (AID 1224890); note: nearly all actives have a fitted effect of over 45% in size
How it was run: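 Cytotoxicity was tracked as dead-cell DNA fluorescence in HepG2 cells treated with test compounds at 37 C; each time-point value comes from one kinetic series spanning 0, 8, 16, 24, 32 and 40 h.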

[6] = qHTS assay to identify small molecule antagonists of the estrogen receptor alpha (ER-alpha) signaling pathway using the BG1 cell line in the presence of 0.1 nM 17-beta-estradiol - cell viability counter screen (AID 1259241); note: nearly all actives have a fitted effect of over 40% in size
How it was run: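 VM7Luc4E2, 4,000 cells/well, phenol red-free medium + 10% charcoal-stripped FBS; 24 hr plating; cpd + 0.1 nM E2 final, 22 hr 37C/5% CO2; CellTiter-Fluor 30 min, fluorescence.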

[7] = qHTS assay to identify small molecule antagonists of the androgen receptor (AR) signaling pathway using the MDA cell line in the presence of 0.5 nM R1881 - cell viability counter screen (AID 1259242); note: nearly all actives have a fitted effect of over 45% in size
How it was run: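 Cells seeded at 3,000/well and allowed 5 hr at 37C, 0% CO2 before compound transfer and R1881 (0.5 nM final) addition; 16 hr later, live-cell protease fluorescence indicated cytotoxicity.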

[8] = biological target: Estrogen receptor (Homo sapiens) (UniProt P03372); assay: qHTS assay to identify small molecule antagonists of the estrogen receptor alpha (ER-alpha) signaling pathway using the BG1 cell line in the presence of 0.1 nM 17-beta-estradiol (AID 1259244); note: nearly all actives have a fitted effect of over 50% in size
How it was run: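 Luciferase signal from VM7Luc4E2 ERE-reporter cells, co-dosed with test compound and 0.1 nM final 17beta-estradiol for 22 h, read with ONE-Glo.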

[9] = qHTS assay to identify small molecule phospholipidosis (PLD) inducers (AID 1259344; active = well fitted curve in the direction sought with a large enough effect; an effect the other way counts as inactive or inconclusive)
How it was run: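 Cells (HepG2, 900 per well) attach for 4 h, receive LipidTOX Red and compound together, incubate 24 h at 37 C, are fixed 30 min with paraformaldehyde/Hoechst, then imaged at one site per well.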

[10] = qHTS assay to identify small molecule HDAC inhibitors (AID 1259364);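 note: wild-type HCT-116 cells with endogenous class I/II HDAC activity; top concentration of the series differs between compounds; nearly all actives have a fitted effect of over 45% in size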
How it was run: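 HCT-116 wt cells, 1,500/well, overnight attach. Compounds (DMSO) 2 h, 37 °C. HDAC-Glo I/II, 30 min RT. Luminescence.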

[11] = qHTS assay to identify small molecule HDAC inhibitors - cell viability counter screen (AID 1259365)
How it was run: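 Luminescence from CellTiter-Glo, developed 30min at room temperature, reports viability of wild-type HCT-116 cells treated 2hr with compounds at 37 C and 5% CO2 after overnight plating.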

[12] = qHTS assay to identify small molecule agonists of the sonic hedgehog signaling (Shh) pathway - cell viability counter screen (AID 1259366); note: nearly all actives have a fitted effect of over 50% in size
How it was run: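 Cytotoxicity counter screen run in the same wells as the Shh reporter assay. NIH/3T3 cells carrying a Gli1 response element–driven luciferase were treated with DMSO-dissolved compounds for 24hr, and live-cell protease activity was measured with CellTiter-Fluor.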

[13] = qHTS assay to identify small molecule antagonists of the sonic hedgehog signaling (Shh) pathway - cell viability counter screen (AID 1259367); note: nearly all actives have a fitted effect of over 55% in size
How it was run: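 Cytotoxicity was assessed in parallel with Shh reporter activity by measuring live-cell protease fluorescence (CellTiter-Fluor) in NIH/3T3 cells stably carrying Gli1-Luc, treated with compound under conditioned medium stimulation for 23 hr plus 1 hr reagent incubation.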

[14] = qHTS assay to identify small molecule agonists of the sonic hedgehog signaling (Shh) pathway (AID 1259368; calls by dose curve;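 note: NIH/3T3-derived 3T3Gli1-Luc cells carrying a stable Gli1-driven firefly luciferase reporter; series mostly up to about 92 µM; nearly all actives have a fitted effect of over 15% in size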)
How it was run: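 Following a 24 hr incubation with DMSO-dissolved compounds at 37 C, 5% CO2, Gli1-Luc NIH/3T3-derived cells received luciferase reagent for 30 min at room temperature prior to luminescence measurement.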

[15] = qHTS assay to identify small molecule antagonists of the sonic hedgehog signaling (Shh) pathway (AID 1259369; calls by dose curve; note: nearly all actives have a fitted effect of over 45% in size)
How it was run: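 Read-out is luminescence from a firefly luciferase gene controlled by the Gli1 response element, in 3T3Gli1-Luc cells pre-incubated 4hr then exposed to compounds and conditioned medium for 24hr.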

[16] = qHTS assay to identify small molecule agonists of the androgen receptor (AR) signaling pathway in the presence of an antagonist - cell viability counter screen (AID 1259379);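 note: MDA-kb2 human breast cancer cells carrying an MMTV luciferase reporter; series mostly up to about 92 µM; nearly all actives have a fitted effect of over 25% in size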
How it was run: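 Each compound was tested at 15 concentrations on MDA-kb2 cells in the presence of 3.0uM nilutamide. Viability was measured by CellTiter-Fluor fluorescence after a 16 hr incubation at 37C in a CO2-free atmosphere.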

[17] = qHTS assay to identify small molecule agonists of the estrogen receptor beta (ER-beta) signaling pathway - cell viability counter screen (AID 1259380); note: nearly all actives have a fitted effect of over 30% in size
How it was run: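 Compounds dissolved in DMSO were pin-transferred onto ER-beta-UAS-bla HEK293T cells that had settled 6 hr, and exposure ran 16 hr at 37C. Following the reporter read, CellTiter-Glo luminescence after 30 min at room temperature indicated cytotoxicity.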

[18] = biological target: Androgen receptor (Homo sapiens) (UniProt P10275); assay: qHTS assay to identify small molecule antagonists of the androgen receptor (AR) signaling pathway using the MDA cell line in the presence of 0.5 nM R1881 (AID 1259243); note: nearly all actives have a fitted effect of over 50% in size
How it was run: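 Luminescence from an AR/GR-responsive MMTV-luciferase construct in MDA-kb2 breast carcinoma cells, read 30 min after ONE-Glo, following 16 hr co-treatment with compounds and 0.5 nM R1881.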

[19] = biological target: Estrogen receptor beta (Homo sapiens) (UniProt Q92731); assay: qHTS assay to identify small molecule agonists of the estrogen receptor beta (ER-beta) signaling pathway (AID 1259377; active = well fitted activation curve with a large enough effect in the signal ratio in the repeat runs, not every such curve was filed as active; the % refers to the signal ratio)
How it was run: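 HEK293T ER-beta-UAS-bla; 2% charcoal-stripped FBS; cells pre-incubated 6 hr, compound 16 hr, 37C/5% CO2; LiveBLAzer B/G FRET substrate 2 h RT; fluorescence intensity read.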

[20] = biological target: Estrogen receptor beta (Homo sapiens) (UniProt Q92731); assay: qHTS assay to identify small molecule antagonists of the estrogen receptor beta (ER-beta) signaling pathway (AID 1259378; active = well fitted inhibition curve with a large enough effect in the signal ratio in the repeat runs, not every such curve was filed as active; the % refers to the signal ratio)
How it was run: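 ER-beta-UAS-bla HEK293T (GripTite) cells in 2% charcoal-stripped FBS medium were preincubated 6 hr at 37C, dosed with compound, then stimulated with 1 nM E2 (final) for 16 hr; beta-lactamase reporter read by B/G FRET fluorescence after 2 hr substrate loading.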

Measured: Potency

Sequence of Estrogen receptor beta (Homo sapiens) (Q92731 whole entry, looked up): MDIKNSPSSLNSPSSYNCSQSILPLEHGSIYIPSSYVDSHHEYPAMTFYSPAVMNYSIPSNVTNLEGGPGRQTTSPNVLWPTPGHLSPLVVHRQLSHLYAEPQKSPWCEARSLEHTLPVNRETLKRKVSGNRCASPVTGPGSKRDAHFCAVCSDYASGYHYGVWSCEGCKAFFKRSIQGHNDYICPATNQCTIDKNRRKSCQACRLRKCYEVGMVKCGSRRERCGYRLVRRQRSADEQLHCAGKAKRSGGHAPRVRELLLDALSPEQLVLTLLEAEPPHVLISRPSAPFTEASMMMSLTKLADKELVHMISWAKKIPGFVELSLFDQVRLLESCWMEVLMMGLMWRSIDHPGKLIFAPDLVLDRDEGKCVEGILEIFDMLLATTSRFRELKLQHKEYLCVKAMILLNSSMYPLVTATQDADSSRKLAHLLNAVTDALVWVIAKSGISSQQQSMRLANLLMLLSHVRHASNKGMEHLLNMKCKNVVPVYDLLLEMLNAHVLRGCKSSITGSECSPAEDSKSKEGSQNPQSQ
Sequence of Androgen receptor (Homo sapiens) (P10275 whole entry, looked up): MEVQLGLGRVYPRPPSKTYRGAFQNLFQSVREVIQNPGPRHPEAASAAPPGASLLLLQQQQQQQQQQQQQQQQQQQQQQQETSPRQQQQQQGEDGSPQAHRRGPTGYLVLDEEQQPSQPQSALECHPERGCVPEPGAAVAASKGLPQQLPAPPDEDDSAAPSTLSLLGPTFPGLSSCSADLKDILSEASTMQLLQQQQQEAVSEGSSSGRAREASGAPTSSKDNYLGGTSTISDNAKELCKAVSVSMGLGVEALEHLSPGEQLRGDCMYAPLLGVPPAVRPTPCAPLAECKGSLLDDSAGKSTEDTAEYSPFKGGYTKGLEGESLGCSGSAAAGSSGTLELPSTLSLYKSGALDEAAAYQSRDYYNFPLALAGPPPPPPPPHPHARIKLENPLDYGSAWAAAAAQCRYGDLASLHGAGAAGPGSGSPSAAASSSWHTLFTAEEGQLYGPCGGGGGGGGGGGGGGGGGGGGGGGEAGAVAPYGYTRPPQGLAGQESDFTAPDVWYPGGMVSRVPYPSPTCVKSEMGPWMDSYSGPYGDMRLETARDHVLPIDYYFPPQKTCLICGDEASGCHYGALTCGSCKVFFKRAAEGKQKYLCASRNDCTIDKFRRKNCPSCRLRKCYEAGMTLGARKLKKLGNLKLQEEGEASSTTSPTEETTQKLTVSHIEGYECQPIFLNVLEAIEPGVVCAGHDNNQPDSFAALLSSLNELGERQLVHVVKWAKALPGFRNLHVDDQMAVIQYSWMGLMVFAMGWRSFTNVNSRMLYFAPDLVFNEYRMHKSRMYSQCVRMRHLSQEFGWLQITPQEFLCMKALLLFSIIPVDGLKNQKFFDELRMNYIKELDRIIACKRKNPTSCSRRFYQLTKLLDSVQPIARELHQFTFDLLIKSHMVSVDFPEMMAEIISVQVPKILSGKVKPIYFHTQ
Sequence of Estrogen receptor (Homo sapiens) (P03372 whole entry, looked up): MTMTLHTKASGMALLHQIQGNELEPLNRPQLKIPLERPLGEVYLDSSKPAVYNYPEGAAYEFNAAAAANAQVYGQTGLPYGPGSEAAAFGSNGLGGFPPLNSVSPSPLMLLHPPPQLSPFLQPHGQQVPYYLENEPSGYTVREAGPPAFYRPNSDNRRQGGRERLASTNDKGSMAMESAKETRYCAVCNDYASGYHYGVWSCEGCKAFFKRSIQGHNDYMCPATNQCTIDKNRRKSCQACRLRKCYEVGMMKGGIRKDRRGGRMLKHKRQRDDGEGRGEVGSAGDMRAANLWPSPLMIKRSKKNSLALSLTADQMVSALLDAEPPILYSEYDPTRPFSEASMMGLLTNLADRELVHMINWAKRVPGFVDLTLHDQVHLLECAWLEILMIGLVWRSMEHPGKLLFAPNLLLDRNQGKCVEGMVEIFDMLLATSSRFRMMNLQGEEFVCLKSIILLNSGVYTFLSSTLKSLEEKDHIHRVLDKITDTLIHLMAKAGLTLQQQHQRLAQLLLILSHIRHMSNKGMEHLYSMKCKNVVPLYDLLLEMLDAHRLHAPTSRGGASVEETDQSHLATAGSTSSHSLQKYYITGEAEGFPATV

O=C(O)/C=C/c1ccccc1
not listed: [18] | [19] | [20]
inactive: all other assays above

O=c1[nH]c(=O)c2ccccc2o1
not listed: [8] | [13] | [14] | [15] | [17] | [20]
inactive: all other assays above

O=[Si]=O
not listed: [9] | [18]
inactive: all other assays above

CCCCCCCCCCC
not listed: [8] | [9] | [13] | [14] | [17] | [20]
inactive: all other assays above

Nc1ccc(C(=O)OCC(O)CO)cc1 (stereo not given)
not listed: [9] | [18]
inactive: all other assays above

COC(OC)C(C)c1ccccc1 (stereo not given)
not listed: [9] | [17]
inactive: all other assays above

CC(=O)OC[C@H]1O[C@@H](OC(C)=O)[C@H](OC(C)=O)[C@@H]1OC(C)=O
not listed: [9] | [15] | [19] | [20]
inactive: all other assays above

Source: PubChem BioAssay (Tox21)
